Screens as filed in PubChem.
A selection: hits, their analogues and other compounds. The true share with any hit is near 3.4%.
pPAFAH FP inh: inhibitors of human plasma PAF acetylhydrolase (pPAFAH) | inhibition, % at 3.39 µM | recombinant pPAFAH, FP-rhodamine probe fluorescence polarization | 330,000 compounds, 1.5% hits;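 active means inhibition above the mean inhibition across the screen plus 3 SD, cut at about 25% in these data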;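 further: inhibitors block binding of the rhodamine activity-based probe so polarization drops; 0% = enzyme with DMSO and 100% = wells lacking pPAFAH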
Target sequence (Q13093 whole entry, looked up): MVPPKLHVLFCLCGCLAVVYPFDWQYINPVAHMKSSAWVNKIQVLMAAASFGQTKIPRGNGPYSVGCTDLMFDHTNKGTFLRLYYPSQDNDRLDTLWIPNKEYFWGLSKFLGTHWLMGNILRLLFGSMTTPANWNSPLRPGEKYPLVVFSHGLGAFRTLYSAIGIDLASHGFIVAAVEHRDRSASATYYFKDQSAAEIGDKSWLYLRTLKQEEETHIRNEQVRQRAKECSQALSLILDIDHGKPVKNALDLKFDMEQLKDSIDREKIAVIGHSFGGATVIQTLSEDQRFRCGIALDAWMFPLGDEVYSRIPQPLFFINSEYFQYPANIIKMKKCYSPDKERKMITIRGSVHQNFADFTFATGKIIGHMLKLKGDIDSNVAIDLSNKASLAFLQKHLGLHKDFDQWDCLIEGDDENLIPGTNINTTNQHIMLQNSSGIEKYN
PAFAH1B2 FP inh: PAFAH1B2 (human) inhibition; P68402; recombinant PAFAH1B2, FP-rhodamine activity probe, fluorescence polarization; inhibition, % at 3.39 µM; 340,000 compounds, 1.2% hits; AID 492953;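 active means inhibition above the mean of all tested compounds plus 3 SD, cut at about 24% in these data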;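 further: 0% = enzyme with DMSO and 100% = wells lacking PAFAH1B2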
PP5 primary: PP5 (human) phosphatase inhibition; P53041; purified PP5c, OMFP substrate fluorescence; inhibition, % at 6.7 µM; 320,000 compounds, 0.18% hits;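 active means inhibition above the campaign's mean inhibition across all tested compounds plus 3 SD, cut at about 9.5% in these data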;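 further: 0% = DMSO only and 100% = 100 µM cantharidin control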
PAFAH1B3 inh: PAFAH1B3 (human) inhibition | Q15102 | recombinant PAFAH1B3, FP-rhodamine probe, fluorescence polarization | inhibition, % at 3.39 µM | 340,000 compounds, 0.28% hits | AID 492972;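 active means inhibition above the screen-wide average of all tested compounds plus 3 SD, cut at about 25% in these data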;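 further: 0% = enzyme with DMSO only and 100% = wells lacking PAFAH1B3 protein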
PAFAH2 FP inh: PAFAH2 (human) inhibition. recombinant PAFAH2, FP-rhodamine activity probe, fluorescence polarization. 340,000 compounds, 0.99% hits. Q99487. inhibition, % at 3.39 µM;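 active means inhibition above the mean over all tested compounds plus 3 SD, cut at about 30% in these data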;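 further: inhibitors block probe labeling of enzyme so polarization drops; 0% = enzyme with DMSO and 100% = wells lacking PAFAH2 protein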
PP1 counter: blocks human PP1-alpha phosphatase, a PP5 counter-screen | P62136 | purified PP1alpha, OMFP fluorescence | inhibition, % at 6.7 µM | 320,000 compounds, 0.9% hits | AID 2235;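 active means inhibition above the mean inhibition of all tested compounds plus 3 SD, computed separately for each screening campaign, cut at about 15% in these data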
pPAFAH confirm: pPAFAH (human) inhibition, confirmed | shares compounds with pPAFAH FP inh | recombinant pPAFAH, FP-Rh probe fluorescence polarization | inhibition, % at 3.39 µM | 2,300 compounds, 72% hits;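 active means mean inhibition of the triplicate above the hit cutoff set for the earlier primary screen, cut at about 25% in these data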;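 further: 0% = enzyme with DMSO and 100% = wells lacking pPAFAH enzyme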
Numbers without * were called inactive; · = no result given.

SMILES	pPAFAH FP inh	PAFAH1B2 FP inh	PP5 primary	PAFAH1B3 inh	PAFAH2 FP inh	PP1 counter	pPAFAH confirm
Cc1cc(C(=O)CN2C(=O)NC3(CCCc4sccc43)C2=O)c(C)n1-c1ccc(Cl)cc1 (stereo unspecified)	40*	2	1	-4	2	8	42*
CCS(=O)(=O)c1ccc(N=Nc2ccc(O)c3ncccc23)c(OC)c1	·	6	·	11	3	·	·
CC1=Nc2ccccc2/C1=C/c1sc(=N)n(-c2nccs2)c1O	56*	9	4	16	24	6	51*
O=C(O)C1CC=CCC1C(=O)N1CCN(c2nc(-c3ccccc3)c3ccccc3n2)CC1 (stereo unspecified)	2	0	3	0	2	5	·
O=C1NC(=Nc2ccccc2)S/C1=C\C=C\c1ccco1	60*	3	-2	13	30	8	38*
O=C(CN1C(=O)N/C(=C\c2ccccc2OCc2ccc(C(=O)O)cc2)C1=O)Nc1ccc(F)cc1	-4	-2	-1	5	-9	0	·
CC1CCCCN1S(=O)(=O)c1ccc(C(=O)Nc2nnc(C3=COCCO3)o2)cc1 (stereo unspecified)	3	8	1	9	8	13	·
Cc1cc(S(=O)(=O)Nc2ccc(C(=O)NCC3CCCO3)cc2)ccc1F (stereo unspecified)	3	·	·	·	·	·	·
O=C(O)C[C@H]1c2cc(C(F)(F)F)ccc2S(=O)(=O)N1C1CCCCC1	-5	4	4	3	0	2	·
CCN(Cc1nc2ccccc2c(=O)[nH]1)C(=O)c1cc2c(s1)CCCCC2	-3	-1	2	2	2	4	·
CC(C)(C)c1cc(C(=O)N/N=C/c2ccc(-c3ccccc3[N+](=O)[O-])o2)n[nH]1	58*	5	3	5	9	2	9
COc1ccc(OC)c(Nc2cc(-c3ccccc3)nc(N)n2)c1	43*	·	4	·	·	1	37*
COc1ccc(NC(=O)c2cc3c(-c4ccc(OC)c(OC)c4)nn(C)c3s2)cc1OC	46*	4	4	14	18	-1	43*
CC(C)c1cccc(OCCN2CCCC2)c1	6	-3	1	9	3	-4	·
Cc1ccc(-c2ccc(/C=C/C(=O)c3ccccc3)o2)cc1	17	-3	-1	3	-4	3	·
CCCCCCC[C@@H](C/C=C/CCC(=O)N(C)C/C(=C/Cl)C/C(=C\C(=O)N1C[C@H](O)CC1=O)OC)OC	41*	5	·	5	2	·	37*
O=S(=O)(Nc1nc(-c2sccc2Cl)cs1)c1cc(Cl)ccc1Cl	47*	4	2	0	42*	19*	51*
CCN(CC)C(=O)CSc1nnc([C@@H](N)C(C)C)o1	-5	4	3	8	10	2	·
CCOc1ccc(/C=C/C(=O)c2cc(Br)ccc(=O)c2O)cc1	38*	-2	0	11	16	14	28*
Cc1ccc(C(=O)n2nc(-c3ccccc3)nc2NCc2ccco2)cc1	74*	3	1	5	7	2	1
CCCn1nc(NS(=O)(=O)c2cccc3nonc23)c2cc3cc(C)ccc3nc21	17	8	0	9	11	4	·
COCCCNc1c2c3c(cccc3[nH]c1=O)C(=O)c1ccccc1-2	106*	109*	-76	134*	136*	-121	84*
Cn1c2ccccc2c(=O)c2ccc(NCCc3cccs3)cc21	38*	12	·	10	21	·	16
C/C(=N\NC(=O)c1cc(O)cc(O)c1)c1ccc(NC(=O)Cc2ccccc2)cc1	45*	19	4	35*	27	11	15
CCN(CC)C(C(=O)Nc1ccc2c(c1)OCO2)c1ccccc1 (stereo unspecified)	44*	6	-2	6	10	-1	4
SMILES	pPAFAH FP inh	PAFAH1B2 FP inh	PP5 primary	PAFAH1B3 inh	PAFAH2 FP inh	PP1 counter	pPAFAH confirm
O=C(NCC1CCCO1)c1ccc2c(=O)n(CC3CCCO3)c(=S)[nH]c2c1 (stereo unspecified)	1	6	1	1	5	1	·
O=C(Nc1ccccc1)N1CCN(S(=O)(=O)c2ccccc2)CC1	-4	3	2	5	4	-3	·
O=C(Nc1cccnc1)C1(c2ccccc2)CCCC1	5	19	-2	10	1	-3	·
COc1cc2cc3c(N)c(C(=O)Nc4sc(C)c(C)c4C#N)sc3nc2cc1OC	52*	7	0	14	23	12	14
O=C(O)CCc1ccc(-c2ccc(Br)cc2)n1Cc1ccco1	45*	5	2	-3	18	1	33*
CCOC(=O)C1(CC)Oc2ccccc2C(c2ccc(OC)cc2)=C1C(=O)OC (stereo unspecified)	-3	17	·	8	4	·	·
CCC(=O)OC1(C)C(=O)C=C2C=C(c3ccsc3)OC=C2C1=O (stereo unspecified)	48*	-5	2	6	16	0	34*
COc1ccc(-n2c(C)cc(/C=C3\SC(=O)NC3=O)c2C)cc1	40*	0	0	1	1	10	23
CCOc1ccc(C(C)NC(=O)c2ccc3c(c2)NC(=O)C(C)S3)cc1OCC (stereo unspecified)	1	2	1	2	-4	0	·
Cc1ccc(C)c(NC(=O)COC(=O)c2ccc(S(=O)(=O)N3CCCCC3)cc2)c1	-5	1	2	5	2	1	·
CCCn1c(C(C)Nc2nc(-c3ccc(Cl)c([N+](=O)[O-])c3)cs2)nc2cc(Cl)c(N3CCCCC3)cc21 (stereo unspecified)	10	0	1	7	-1	-1	·
COc1cccc(CNC(=O)CCC2CCCN(Cc3cc(Cl)ccc3O)C2)c1 (stereo unspecified)	92*	4	2	-5	1	4	68*
Cc1cc(S(=O)(=O)N2CCCC2)ccc1OCC(=O)Nc1ccc(C(N)=O)cc1	50*	-1	0	4	3	1	4
O=c1cc(-c2ccc(O)cc2)oc2c(O)c(O)c(O)c(O)c12	37*	26*	2	52*	69*	-5	72*
COc1ccc(N2CCN(C(=O)c3oc4ccccc4c3NC(=O)Cc3ccc(OC)c(OC)c3)CC2)cc1	4	0	2	-4	4	1	·
CCCCCCCc1nn2c(=O)cc(O)nc2s1	47*	9	2	2	-3	2	10
Cc1nc(-c2ccccc2)sc1C(=O)Nc1ccc(S(N)(=O)=O)cc1	46*	4	4	1	4	-1	-7
N=C1C(c2ccccc2)=C(O)CN1c1cccc(S(=O)(=O)N2CCOCC2)c1	44*	-1	0	7	-2	-1	2
Cc1ccc(C(=O)OCC(=O)Nc2nc(-c3ccccc3)cs2)cc1NC(=O)c1ccco1	-15	-3	-3	-11	-22	-1	·
COc1ccc(Cl)cc1NC(=O)c1sc2nc(C)nc(N3CCOCC3)c2c1C	-3	2	-4	-1	2	-2	·
COc1cc(S(=O)(=O)n2cnc3ccccc32)ccc1Br	2	-4	1	7	6	0	·
